PubChem BioAssay (Tox21)
Values joined by “and” are separate entries in the source; they are usually repeats but may differ in a detail not shown here. Equal entries are not always repeated. Inconclusive results are not listed. Active and inactive are the calls of the source. The call rests on the fitted dose curve; in most records, active means well fitted cell-killing curve with a large enough effect in the repeat runs; inconclusive means weak or mixed curves, or effect the other way; inactive means no such curve, though single readings can be large or run the other way.

Experiment: qHTS assay to identify small molecule agonists of the RXR signaling pathway - cell viability counter screen (AID 1159529); further: nearly all actives have a fitted effect of over 50% in size
Settings: RXR-alpha-bla HEK293T viability, CellTiter-Glo, 16 h; series mostly up to 76.8 µM; activity change, negative = cytotoxicity: at the top concentration
From the text: National Center for Advancing Translational Sciences [NCATS]
NIH Chemical Genomics Center [NCGC]
U.S. Environmental Protection Agency [EPA]
National Institutes of Environmental Health Sciences [NIEHS]
National Toxicology Program [NTP]
U.S. Food and Drug Administration [FDA]
The Retinoid X receptor (RXR), a nuclear hormone receptor expressed in liver, spleen, placenta, epidermis, central nervous system. These receptors are able to form homo and heterodimers with other nuclear receptors and due to this heterodimerizing ability, RXR functions as master regulators producing diverse physiological effects. Three subtypes of RXR exist; alpha, beta and gamma. Retinoid X receptor alpha (RXR-alpha) has potential roles in metabolic signaling pathways, skin alopecia, dermal cysts, cardiac development, insulin sensitization etc. Therefore screening environmental chemicals on RXR-alpha signaling can be used for the studies focused on such therapeutic applications. For quantification of RXR-alpha ligands signaling, GeneBLAzer RXR alpha-UAS-bla HEK 293T (Life Technologies, Carlsbad, CA) cells containing a beta-lactamase reporter-gene under control of Retinoid X receptor-alpha response element were used to screen Tox21 10K library. The cytotoxicity of the Tox21 compound library against the RXR-alpha HEK 293T cell line was tested in parallel by measuring cell viability using CellTiter-Glo assay (Promega Corporation, Madison, WI) in the same wells.
Tox21 Assay Protocol Summary:
RXR-alpha HEK 293T cells were dispensed at 2,000 cells/6 uL of assay medium containing 2% charcoal-stripped FBS using a Multidrop Combi (ThermoFisher Scientific, Waltham, MA) dispenser. The assay was performed in black wall/clear-bottom 1536-well plates (Greiner Bio-One North America Inc. Monroe, NC). Tetraoctyl ammonium bromide was used as a positive control in the cytotoxicity screen. After the assay plates were incubated at 37 C and 5% CO2 for 5 hr, 23 nL of compounds dissolved in DMSO, positive control or DMSO only were transferred to the assay plate by a Pintool station (Kalypsys, San Diego, CA). The assay plates were incubated at 37 C and 5% CO2 for 16 hr. One uL of LiveBLAzer B/G FRET substrate (Life Technologies) was added using a Flying Reagent Dispenser (FRD) (Aurora Discovery, San Diego, CA) and the plates were incubated at room temperature for 2 hr. Fluorescence intensity (405 nm excitation, 460/530 nm emission) was measured using an Envision plate reader (PerkinElmer, Shelton, CT). For cytotoxicity, 4 uL/well of CellTiter-Glo reagent was added into the assay plates using an FRD. After 30 min incubation at room temperature, the luminescence intensity was measured using a ViewLux plate reader (PerkinElmer).
On the % scale 0 is the no-effect control and ±100 the full control effect; potency means the concentration at half of the fitted maximal effect.

Structure (SMILES)	activity change, negative = cytotoxicity	Potency
O=C(Nc1cccc([N+](=O)[O-])c1)c1cc2ccccc2cc1O	-20.8% (inactive)	–
CCC(C)(C)C1CCCCC1OC(C)=O (stereo not given)	1.22% (inactive)	–
CN(C)[C@@H]1C(=O)C(C(N)=O)=C(O)[C@@]2(O)C(=O)C3=C(O)c4c(O)cccc4C[C@H]3C[C@@H]12	11% [at 35.3 µM] (inactive)	–
CO[Si](CCCNc1ccccc1)(OC)OC	0.613% (inactive)	–
Nc1ccc2cc(S(=O)(=O)O)cc(O)c2c1N=Nc1ccccc1C(F)(F)F	8.38% (inactive)	–
O=C(O)c1cc(O)c2c(c1)C(=O)c1cccc(O)c1C2=O	6.98% (inactive)	–
C[n+]1cc2c3c(ccc2c2ccc4cc5c(cc4c21)OCO5)OCO3	–	1.47 µM (active)
COc1cc(-c2ccc(N=C=O)c(OC)c2)ccc1N=C=O	-6.81% [at 35.3 µM] (inactive)	–
CCN(C(=O)c1cc(C)cc(OC[C@H](C)Nc2ccncc2)c1)C(C)C	-19% [at 35.3 µM] (inactive)	–
CCCCCCCC[N+](CCCCCCCC)(CCCCCCCC)CCCCCCCC	–	13.8 µM (active)
CCOc1nc2cccc(C(=O)OC(C)OC(=O)OC3CCCCC3)c2n1Cc1ccc(-c2ccccc2-c2nn[nH]n2)cc1 (stereo not given)	–	27.5 µM (active)
Cc1onc(-c2c(Cl)cccc2Cl)c1C(=O)N[C@@H]1C(=O)N2[C@@H]1SC(C)(C)[C@@H]2C(=O)O	7.61% [at 35.3 µM] (inactive)	–
Cc1cc(=O)oc2cc(N(C)C)ccc12	-8.92% (inactive)	–
Cc1cc(N)c(S(=O)(=O)O)cc1Cl	-1.63% (inactive)	–
OCCN1CCN(CC/C=C2/c3ccccc3Sc3ccc(C(F)(F)F)cc32)CC1	–	19 µM (active)
Cc1c(C)c2c(c(C)c1O)CCC(C)(COc1ccc(CC3SC(=O)NC3=O)cc1)O2 (stereo not given)	–	inactive
Oc1cc2ccccc2c2ccccc12	–	4.9 µM (active)
Clc1ccccc1C(c1ccccc1)(c1ccccc1)n1ccnc1	–	21.9 µM (active)
CC(C)(C)CC(C)(C)c1ccc(OCCOCC[N+](C)(C)Cc2ccccc2)cc1	–	6.91 µM (active) and 4.77 µM (active)
O=c1[nH]sc2ccccc12	–	19.5 µM (active)

Structure (SMILES)	activity change, negative = cytotoxicity	Potency
O=[N+]([O-])c1cc(Cl)c(Cl)c(Cl)c1Cl	8.77% (inactive)	–
O=C1CCCc2c1cc1ccc3cccc4ccc2c1c34	8.03% (inactive)	–
CCCCCCCCCCn1cc[n+](CCCCCCCCCC)c1C	–	6.93 µM (active)
O=C1c2c(O)ccc(Nc3ccc(CCO)cc3)c2C(=O)c2c([N+](=O)[O-])ccc(O)c21	-6.41% (inactive)	–
NNc1nc(-c2ccc([N+](=O)[O-])cc2)cs1	-20.6% (inactive)	–
O=CC=C(c1ccccc1)c1ccccc1	-12.7% (inactive)	–
CN1CCN(CCC(=O)N2c3ccccc3Sc3ccc(C(F)(F)F)cc32)CC1	–	23.9 µM (active)
Cc1cc(O)c2ccccc2c1O	–	15.1 µM (active)
CCCCCCCCCCCCCCCCCC[N+](C)(C)Cc1ccccc1	–	4.95 µM (active)
Fc1ccc([C@@H]2CCNC[C@H]2COc2ccc3c(c2)OCO3)cc1	-11.5% [at 35.3 µM] (inactive)	–
CCc1cc(SCc2sc(-c3ccc(C(F)(F)F)cc3)nc2CN2CCN(c3ccc(OC)cc3)CC2)ccc1OCC(=O)O	–	3.89 µM (active)
C=CC(=O)OCCn1c(=O)n(CCOC(=O)C=C)c(=O)n(CCOC(=O)C=C)c1=O	–	24.5 µM (active)
O=C1C=CC(=O)N1c1ccc(Cc2ccc(N3C(=O)C=CC3=O)cc2)cc1	–	17.4 µM (active)
O=[N+]([O-])c1cc([N+](=O)[O-])c2ccc(S(=O)(=O)O)cc2c1O	5.66% (inactive)	–
OC1(c2ccc(Cl)c(C(F)(F)F)c2)CCN(CCCC(c2ccc(F)cc2)c2ccc(F)cc2)CC1	–	6.74 µM (active)
C=C(C)C(=O)OCC[N+](C)(C)C	-1% (inactive)	–
C/C=C1/C(=O)C[C@H]2[C@@H]3CCC4=CC(=O)CC[C@]4(C)[C@H]3CC[C@]12C	-12.7% (inactive)	–
CC[C@H](c1ccc(O)cc1)[C@@H](CC)c1ccc(O)cc1	–	49 µM (active)
N=C1N=C(N)c2ccccc21	0.597% (inactive)	–
O=C1c2ccccc2Cc2ccccc21	3.4% (inactive)	–
